The record followed here is PubChem BioAssay (EPA / NIEHS).

Results filed as inconclusive are left out. Activity calls are given as the source filed them. Rule for the calls: active = hit-call score of the fitted dose curve at least 0.9, where 1 is the maximum; inconclusive = response in the unintended direction; inactive = score below 0.9.

A short description of this assay: CCTE_Shafer_MEA_acute_AB: CCTE's Alamar Blue Assay for Cytotoxicity in the Neural Acute Assay, Shafer Lab (AID 2284069).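 Note: active compounds lower the viability signal compared with DMSO wells.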 How it is done:
CCTE_Shafer_MEA_acute assay is conducted using Axion Biosystems 48 well microelectrode array (MEA) plates and Maestro recording system. Each well of the MEA plate contains a grid of 16 microelectrodes embedded in the culture surface. Electrically active cells, such as neurons, can be cultured over the electrodes, and electrical activity in these cells can be recorded extracellularly. The spontaneous firing of neurons is captured from each electrode on a microsecond timescale providing both temporally and spatially precise data. […] The CCTE_Shafer_MEA_acute assay uses primary cultures of rat cortical neurons. As these cultures mature over time, neural networks develop functional activity and form cohesive networks in which electrical activity can be highly coordinated. Baseline 40-minute recordings are made on days post-plating 13 or 15, followed by a secondary 40-minute recording after chemical exposure.CCTE_Shafer_MEA_acute_AB is a component of the CCTE_Shafer_MEA_acute assay. It measures the resazurin reduction using fluorescence.Data from the assay component CCTE_Shafer_MEA_acute_AB was analyzed into 1 assay endpoint. This assay endpoint, CCTE_Shafer_MEA_acute_AB, was analyzed in the positive analysis fitting direction relative to DMSO as the negative control and baseline of activity. Using a type of viability reporter, loss-of-signal activity can be used to understand cell viability.
Metabolic activity was determined using the CellTiter Blue (CTB) assay (Promega Cat. #8081), following the manufacturer's instructions with the following modifications. Following the removal of the 50 uL sample for the LDH assay, 450 uL of media was removed from each well and replaced with 200 uL of fresh media containing a 1:6 dilution of CTB reagent for the determination of metabolic activity. Fluorescence was measured in a Fluorostar Optima fluorimeter using an excitation wavelength of 544 nm and an emission wavelength of 590 nm.
Take `CCCN(C1CCN(C(=O)C2CCNCC2)CC1)[C@@H]1CCc2ccc(OC)cc2C1`: the molecule was classed as inactive. For `Cn1c(=O)c2c(ncn2C)n(C)c1=O`, the molecule was called inactive. As for `O=C(O)c1cc(N=Nc2ccc(S(=O)(=O)Nc3ccccn3)cc2)ccc1O`, the outcome was inactive. Consider `On1ccccc1=S`, for which the outcome was inactive.

Consider `COc1ccc2sc(C(=O)Nc3nnn[nH]3)c(OC(C)C)c2c1`, for which the molecule was classed as inactive. Take `CC(C)=CCCC(C)=CC=O`: the molecule was called inactive. `CCCCCCCCCCCCc1ccccc1`: the result was inactive.

`O=C(O)CCN(C1(C(=O)NO)CCCC1)S(=O)(=O)c1ccc(Oc2ccc(F)cc2)cc1`: the molecule was classed as inactive. The entry for `O=P(OC(CCl)CCl)(OC(CCl)CCl)OC(CCl)CCl` is “inactive”. On to `CC[C@H]1CC[C@H](NCc2cc3c(cc2OC)[C@H]2C[C@H]2C(=O)N3C)[C@H](c2ccccc2)N1`, for which the outcome was inactive.

Turning to `CC[C@H]1OC(=O)[C@H](C)[C@@H](O[C@H]2C[C@@](C)(OC)[C@@H](O)[C@H](C)O2)[C@H](C)[C@@H](O[C@@H]2O[C@H](C)C[C@H](N(C)C)[C@H]2O)[C@](C)(O)C[C@@H](C)C(=O)[C@H](C)[C@@H](O)[C@]1(C)O`, the outcome was inactive. With `CCCCC(CC)COC(=O)CCCCCCCCC(=O)OCC(CC)CCCC` (centres undefined), the call was inactive. As to `Cc1[nH]cnc1C[C@H]1CCc2c(C)c3ccccc3n2C1=O`, the result was inactive.

Turning to `CCOC(=O)c1ccc(C2CCC(NC[C@H](O)COc3ccc(O)c(NS(C)(=O)=O)c3)CC2)cc1` (some centres undefined), the result was inactive.
